Experimental data published in PubChem BioAssay (NCI).
Compounds without any hit were thinned out: in the full panel of roughly 83,000, 20% have a hit.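 Cells were grown in 96-well plates and exposed to the test compound at a single concentration for 48 hours; results are reported as percent growth, with values below 10 considered active.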 Values without a mark were called inactive. Activity calls are given as the source filed them.

Assays:
Experiment in all cases: NCI-60 one-dose screen, 48 h (100 = growth as untreated, 0 = no growth, -100 = all killed)
Conditions in all cases: 10 µM unless noted
NCI-H23 lung = test system: NCI-H23 lung
NCI-H322M lung = test system: NCI-H322M lung
HOP-62 NSCLC = test system: HOP-62 NSCLC
NCI-H460 lung = test system: NCI-H460 lung
HOP-92 NSCLC = test system: HOP-92 NSCLC
NCI-H522 lung = test system: NCI-H522 lung
A549/ATCC NSCLC = test system: A549/ATCC NSCLC
786-0 renal = test system: 786-0 renal
COLO 205 colon = test system: COLO 205 colon

Structure (SMILES) | growth (NCI-H23 lung) | growth (NCI-H322M lung) | growth (HOP-62 NSCLC) | growth (NCI-H460 lung) | growth (HOP-92 NSCLC) | growth (NCI-H522 lung) | growth (A549/ATCC NSCLC) [%] | growth (786-0 renal) | growth (COLO 205 colon)
Cc1cc(Oc2ccccc2)ccc1Nc1ncnc2ccc(-c3cnc(Cl)c(NS(C)(=O)=O)c3)cc12 | 28.5% | 0.949% (active) | 28.2% | 18% | -14% (active) | 32.1% | 11 | 16.8% | 12.1%
COc1ccc2c(CCCC(c3ccccc3)c3ccccc3)c3[n+](cc2c1OC)CCc1cc2c(cc1-3)OCO2 | -30.1% (active) | 16.2% | -9.19% (active) | -53% (active) | -40.6% (active) | -21% (active) | 10.2 | -18.7% (active) | -67.8% (active)
CC/C(=C(\c1ccc(OCCN2CCCCCCC2)cc1)c1ccc(OC(=O)C2CCCCC2)cc1)c1ccc(Cl)cc1 | 99.4% | 80.9% | 102% | 106% | 90.3% | 89.4% | 104 | 104% | 123%
